# Key:
# Test in all cases: PBM binding z-score (relative to random genomic background probes); higher = stronger binding; sequences stand for … in GC…GCGATTGACAGCGTAGAATGAAGG
# [1] = test system: FXR:RXRa (NR concentration 270 nM, RXRa partner concentration 90 nM)
# In short: (§1)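 On custom Agilent 4×180K arrays, double-stranded probes with 34-nt variable regions carried direct-repeat seeds, single-nucleotide variants, half-site ablations or random human genomic background. Ligand-free nuclear receptor dimers were applied for 1 h, and binding was read with antibodies against each partner (one per run). Binding z-scores come from regression-normalized fluorescence, with the random background probes as reference.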
# [2] = test system: LXRa:RXRa (NR concentration 270 nM, RXRa partner concentration 90 nM)
# In short: as §1
# [3] = test system: LXRa homodimer (NR concentration 270 nM)
# In short: as §1
# [4] = test system: LXRb:RXRa (NR concentration 270 nM, RXRa partner concentration 90 nM)
# In short: as §1
# [5] = test system: LXRb homodimer (NR concentration 270 nM)
# In short: as §1
# [6] = test system: PPARa:RXRa (NR concentration 270 nM, RXRa partner concentration 90 nM)
# In short: as §1
# [7] = test system: PPARg:RXRa (NR concentration 180 nM, RXRa partner concentration 90 nM)
# In short: as §1
# [8] = test system: PPARg:RXRa 270nM:90nM, anti-RXR (NR concentration 270 nM, RXRa partner concentration 90 nM)
# In short: as §1
# [9] = test system: PPARg:RXRa 30nM:10nM, anti-RXR (NR concentration 30 nM, RXRa partner concentration 10 nM)
# In short: as §1
# [10] = test system: PPARg:RXRa 90nM:30nM, anti-RXR (NR concentration 90 nM, RXRa partner concentration 30 nM)
# In short: as §1
Sequence,PBM binding z-score [1],PBM binding z-score [2],PBM binding z-score [3],PBM binding z-score [4],PBM binding z-score [5],PBM binding z-score [6],PBM binding z-score [7],PBM binding z-score [8],PBM binding z-score [9],PBM binding z-score [10]
CGAAATAGGTCATTGACAGGACAGTGAATAGTAA,6.1,5.06,1.3,3.58,0.828,5.64,6.83,6.73,4.21,6.12
TAGCCTAGGTCAGATCGGGCCAGTTTACGCTATA,2.08,0.989,-0.49,0.503,-0.465,1.74,0.188,0.541,-0.568,-0.123
GATACAGGATCAGCTAGAGGCCAGAGTATGGAAA,-0.162,-0.497,-0.55,-0.727,-1.05,-0.383,0.505,-0.286,0.0459,0.0181
TTACCAAGGTGAAGGTCGTTGGTCCCTCTGTAGA,1.16,1.1,-0.0893,1.2,-0.734,2.45,2.79,4.07,1.8,3.33
GTACCAAGGTGACTAGGTCGTTGATGAGTAGGCG,0.348,0.174,-0.398,-0.125,-1.01,1.59,1.89,1.69,0.141,0.756
CAAACTAGGTCAAGAGGTTAAAGTCCGCTTCCCG,5.05,4.32,2.01,3.13,0.567,5.3,8.91,7.27,5.14,7.16
GCTAGTTGGCCAGTAAAAGGTCACACACCGGTCG,2.93,4.16,3.87,4.02,0.221,4.29,1.91,3.48,1.25,2.46
GCTCGGAGGACGAGGTCAGAGCTTTGTCCGTAGA,1.88,1.6,-0.0578,1.38,-1.38,2.9,0.449,1.04,-0.495,0.269
GCTCGGAGGTCAAGGTCAGAGCTTTGTCCGTAGA,7.3,5.97,1.81,4.82,1.33,5.76,6.41,6.35,2.69,5.23
GGTACGAGGGCATTCGAGTTGATAGCATGGCGAT,1.45,1.69,-0.269,0.123,-0.742,0.926,0.726,0.262,-0.638,0.0723
TGAATGAGGTTATAAGATCGGGGAACGTTGCAAA,1.36,1.27,-0.276,1.05,0.228,2.6,0.897,1.59,0.637,1.13
ATACCCAGGTGATCGTGAGGTCGTTGATACTAAC,1.37,1.07,0.85,1.07,-0.141,1.35,0.596,0.875,-0.0532,0.317
CCGAGTAGGTTATGGGGCATTAAGGCAACGGTGA,0.273,0.355,0.112,0.489,0.086,1.94,3.57,4.37,2.35,3.99
CCGACTGGGGCAGAAAGGTTAGCATACCATCCGG,-0.121,0.018,-0.422,0.0251,-1.09,1.22,1.22,1.7,-0.0378,0.958
GGAACGAGGGCTTTCGAGTTGATAGCATGGCGAT,-0.242,-0.418,-0.465,-0.655,-0.894,-0.173,0.0484,-0.127,-0.533,-0.499
CCTACTGGGCCAAAAAGGTCATTGCTGCCGATAA,3.75,4.36,3.33,4.21,0.236,4.7,3.04,4.09,1.5,3.64
CCTCGGAGGACAACAGGAGGTCAGCGCTGCCAGA,1.63,2.48,1.84,1.66,-0.537,2.37,0.445,0.734,-0.791,0.307
CCAGACAGGTGAAAGGTAACTCGGTCTGGTACGC,0.495,0.577,-0.368,0.702,-0.561,3.46,5.96,5.52,4.56,6.21
TCTAGCAGGCCAGAGGGTTACTCAAGAGGTACGG,-0.419,-0.0387,-1.02,-0.282,-1.4,0.38,0.82,1.73,1.86,1.81
CGTCAAAGTTCAAGGTAACGTAGCAGAAAGCAGC,6.17,5.74,2.69,3.38,0.96,4.55,4.28,5.21,2.09,4.31
TCTTGTAGATCAATAGAGGGTAAGAAAGTGCGCT,0.692,0.902,-0.251,0.517,0.175,0.606,-0.216,1.19,2.61,2.29
CGTCCAAGTTCAATGCTAGGTCAGTGAAAGCATT,3.05,3.56,2.36,1.92,0.297,2.42,-0.0137,0.79,-0.404,0.397
CCTACTTGGCCACGAAAGGTCATTGATTCAGTGA,4.07,5.32,5.29,4.61,1.16,4.46,1.84,3.31,1.01,2.5
ATCGAAATGTCGAAGGTGAGTATACCCACCCGAA,-0.36,-0.333,-0.285,-0.254,-0.151,0.29,0.913,0.538,0.133,0.522

# Source: the supplement of paper PMC6555819
